VACV Venus inh – vaccinia inhibition (Venus reporter) | actives 0.46% (n = 330,000) | Potency, µM (series often up to 36.5 µM), inactives show at the highest dose activity change, negative = inhibition, usual class: inhibitors | Vaccinia virus Venus reporter expression, fluorescence | AID 720580; calls by dose curve; tested in A549 cells; also: potency is read from the fitted curve at half-maximal effect; nearly all actives have a fitted effect of over 30% in size
HCMV antiviral – blocks human cytomegalovirus replication; HFF cells, HCMV-luciferase reporter, 72 h; hits give low values; activity change, negative = inhibition, % at 57.5 µM; AID 1259415; actives 4.5% (n = 410,000); in the data active = activity change below about -60%; inconclusive = no clear call, values can overlap the other calls; inactive = above about -39%
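Steps: HFFs plated, 16 h 37C; compounds added; HCMV-luciferase added to MOI 1 PFU/cell; 72 h 37C; OneGlo reagent, 5 min room temperature; luminescence read, normalized to controls.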
Vaccinia mCherry – vaccinia inhibition (mCherry reporter); actives 0.63% (n = 310,000); Vaccinia virus mCherry reporter infection, fluorescence; AID 720579; Potency, µM (titrated, usually from 36.5 µM), without a hit: at the top dose activity change, negative = inhibition, usual class: inhibitors; calls by dose curve; tested in A549 cells; also: potency is read from the fitted curve at half-maximal effect; nearly all actives have a fitted effect of over 35% in size
LASV entry inh – inhibitors of Lassa virus binding or cell entry. AID 540256. actives 1.2% (n = 300,000). Potency, µM (top dose mostly 37.9 µM), for inactives: top-dose activity change, negative = inhibition, most hits filed as inhibitors. Lassa virus pseudotype entry inhibition, cell reporter; calls by dose curve; tested in HEK293 cells; also: potency is read from the fitted curve at half-maximal effect; nearly all actives have a fitted effect of over 50% in size
FMDV antiviral – foot and mouth disease virus antiviral activity; FMDV antiviral cell-based qHTS; Potency, µM (highest dose often 57.9 µM), without a hit: at the highest dose activity change, negative = inhibition, actives largely listed as inhibitors; actives 1.2% (n = 410,000); AID 1159524; calls by dose curve; tested in HEK293T cells; also: read-out not given here; potency is read from the fitted curve at half-maximal effect; nearly all actives have a fitted effect of over 45% in size
MARV entry inh – blocks Marburg virus binding to or entry into cells; actives 1.8% (n = 300,000); AID 540276; Potency, µM (series often up to 37.8 µM), for the others: at the top dose activity change, negative = inhibition, most hits filed as inhibitors; Marburg virus pseudotyped entry inhibition, cell reporter; calls by dose curve; tested in HEK293 cells; also: potency is read from the fitted curve at half-maximal effect
Starred values were filed as active, the others as inactive; i = inactive; u = inconclusive; x = not tested or not shown; ! = not active in a repeat; [ ] = dose if it differs, or a comment. The list is not random: actives were taken first. Their share in the collection is about 6.5%. % is scaled to controls: 0 for no effect and ±100 for the full control effect.

SMILES	VACV Venus inh	HCMV antiviral	Vaccinia mCherry	LASV entry inh	FMDV antiviral	MARV entry inh
CC1=Nc2ccccc2/C1=C/c1c(O)[nH]c(=O)[nH]c1=O	x	4	x	x	-14%	x
Cc1ccsc1/C=N/Nc1cccc(C(=O)O)c1	-5%	121	-18%	u	4.5µM*	u
CCN(CC)S(=O)(=O)c1cc(C(=O)OCC(=O)Nc2ccc(-c3nc4ccc(C)cc4s3)cc2)ccc1F	-5%	u	i	3.2µM*!	-17%	u
O=C(COC(=O)Cc1ccccc1[N+](=O)[O-])NCc1ccc(F)cc1	-13%	u	i	15%[46.1 µM]	-4%	-8%[46.1 µM]
CCc1ccc(Nc2ccc3nonc3c2[N+](=O)[O-])cc1	-1%	6	-1%	-1%	-9%	-2%[46.1 µM]
CC(C)CNc1ncnc2c1ncn2[C@H]1CN(Cc2ccc(-c3ccccc3)cc2)C[C@@H](CO)O1	u	-73*	u	x	u	x
CCC(C)(C)NC(=O)C(c1ccc(C)cc1)N(Cc1cccs1)C(=O)c1ccc2c(c1)OCCO2 (stereo unspecified)	-11%	-21	-21%	u	-22%	15µM*
CCN(CC)c1nc2c(S(=O)(=O)c3ccccc3)nnn2c2ccc(Cl)cc12	u	-76*	u	x	11%	u
O=C(CF)NC(NC(=S)Nc1ccccc1O)C(Cl)(Cl)Cl (stereo unspecified)	x	-66*	x	x	14%	x
Cc1ccc(NC(=O)C2CCCN(S(=O)(=O)c3cccc4cccnc34)C2)cc1Cl (stereo unspecified)	-24%	-7	-30%	u	u	u
CC(C)(C)OC(=O)NCCCCCNC(=O)c1[nH]cnc1C(=O)Nc1ccc(Cl)cc1	u	-39	11µM*	x	32µM*	x
Cc1cc(=O)[nH]c(N/N=C/c2c(C)nn(-c3ccccc3)c2C)n1	-24%	-39	-5%	13%[46.1 µM]	-1%	6%[46.1 µM]
COc1cccc(CN2CC(C(=O)NCc3cccc(N4CCCC4)c3)CCC2=O)c1 (stereo unspecified)	-10%	-8	u	13%[46.1 µM]	6%	2%[46.1 µM]
Nc1cc(-c2nn[nH]n2)ccc1F	-4%	-91*	x	u	-19%	-22%
Cc1nc2ccccc2nc1C	-7%	x	13%	x	x	x
COc1cc(C(=O)OCC(=O)NC2CCCC2)cc(NC(=O)c2ccco2)c1OC	x	-21	x	0%	8%	-13%
COc1ccc([C@@H]2C[C@H]3[C@@H](CN2S(=O)(=O)c2ccccc2)C(=O)C[C@@H](c2ccc(C)cc2)N3S(=O)(=O)c2ccc(C)cc2)cc1	-9%	-14	i	x	-19%	x
Cc1cccc2cc(CN(CCCN(C)C)C(=S)NCCc3ccccc3)c(=O)[nH]c12	-6%	u	-1%	-15%	-10%	u
CO/N=C/c1ccc(N2CCN(C(=O)c3ccc(F)cc3)CC2)c([N+](=O)[O-])c1	x	-29	x	u	20µM*	u
COc1cc(-c2nc3nc[nH]n3c2Nc2ccc(C(C)C)cc2)ccc1O	-6%	-68*	-13%	u	-12%	13%[46.1 µM]
COC(=O)c1ccccc1C(=O)c1c(C)cc(C)cc1C	x	7	x	x	x	x
O=C(Cn1c(=O)n(CC2CS2)c2ccccc21)N1CCCCCC1 (stereo unspecified)	-13%	-70*	i	11%	16%	3%[46.1 µM]
Cc1ccc(C)c(NC(=O)CN(C)C(=O)c2ccc3[nH]c4c(c3c2)CC(C)CC4)c1 (stereo unspecified)	u	-30	u	0.56µM*	-20%	-30%
O=C(Nc1ccncc1)Nc1cccc(C(F)(F)F)c1	x	-80*	x	x	-1%	x
NC(=O)C1=CC2C3C=CC2(O)C(=O)OC3O1 (stereo unspecified)	-14%	-97*	-11%	7.1µM*	u	u
SMILES	VACV Venus inh	HCMV antiviral	Vaccinia mCherry	LASV entry inh	FMDV antiviral	MARV entry inh
CN1C2CCC1CC(OC(c1ccccc1)c1ccccc1N)C2 (stereo unspecified)	-4%	-4	-5%	u	-21%	18µM*
CCOC(=O)c1c(C)[nH]c(C(=O)CSc2ccccc2)c1C	-29%	35	x	18µM*	21%	u
COc1ccc(-n2c(NCCN(C)C)nc3sc4c(c3c2=O)CCCCC4)cc1	-23%	-107*	i	-19%	-29%	23µM*
CCCC(=O)N1CCN(c2ccc(NC(=S)NC(=O)c3cccc(C)c3)cc2)CC1	4%	u	-7%	u	16µM*	u
CC(C)CC1NC(=S)N(Cc2ccccc2)C1=O (stereo unspecified)	x	-100*	x	-2%	11%	u
COc1ccc(CNC(=O)CN2C(=O)CSc3ccc(S(=O)(=O)N4CCCC4)cc32)cc1	-5%	-3	-3%	2%[46.1 µM]	2%	x
COc1ccc(/C=C(/C(=O)c2ccc(Cl)cc2Cl)n2cncn2)cc1	x	-16	x	11%	u	-2%
C=CCNC(=O)c1c(CS(=O)(=O)c2ccccc2)noc1C(=O)NCc1ccccc1	-5%	2	i	x	-8%	x
COc1cc(C(=O)Nc2nc(-c3ccc(Cl)cc3)c(C)s2)ccc1OCC(=O)Nc1ccc(F)cc1	-10%	-30	-11%	10µM*	28µM*	u
CCN1CCN(c2ccc(S(=O)(=O)N3CCCCC3)cc2NC(=O)/C=C/c2ccc(F)cc2)CC1	-29%	-9	-10%	-15%[46.1 µM]	0%	u
Cc1ccc(S(=O)(=O)N(CCCO)CC(O)CON=C2c3ccccc3-c3ccccc32)cc1 (stereo unspecified)	-8%	31	-22%	u	35µM*	u
c1csc(-c2csc3ncnc(NCCCN4CCOCC4)c23)c1	x	-67*	x	-19%	u	u
CCOc1ccccc1N(CC(=O)Nc1cc(OC)ccc1OC)S(C)(=O)=O	x	41	x	-27%	-9%	-24%
CC(C)CC(=O)/C(=C\c1ccc(Cl)cc1Cl)n1cncn1	13µM*	x	u	0.58µM*	7.9µM*	u
CCOc1ccc(N=C(NN)c2ccc3ccccc3n2)cc1	-16%	-69*	-13%	u	8.9µM*	u
O=C1c2ccccc2C(=O)N1c1ncn[nH]1	-8%	-28	-10%	x	-24%	x
CNC(=O)C[C@H](C(=O)O)c1ccc(OC(C)C)cc1	x	x	x	x	x	-7%
O=S1(=O)c2ccc(Br)cc2OCCC2CCCCN21 (stereo unspecified)	x	-25	x	x	x	x
Cc1cc(/C=N/n2cnnc2)c(C)n1-c1ccc(Cl)cc1	-8%	-17	i	-20%	0%	u
CCOc1ccc(CNC(=O)c2cccc(NC(=O)N3CCSc4ncccc43)c2)cc1OC	-9%	u	-9%	u	14µM*	x
Cc1cccc(OC(C)C(=O)NC2CCS(=O)(=O)C2)c1C (stereo unspecified)	2%	x	-12%	10%[46.1 µM]	12%	13%[46.1 µM]
COc1ccc(NC(=O)C(C)n2nc(-c3ccc(C)c(C)c3)ccc2=O)cc1OC (stereo unspecified)	-8%	10	-15%	1%[46.1 µM]	0%	-1%[46.1 µM]
CCc1cc2c(nc1CC)CCN(CC/C(C)=N/O[C@H](C)c1cn([C@H](CO)Cc3ccccc3)nn1)C2	x	x	x	x	x	-27%[14.2 µM]

From PubChem
